Screening results deposited in PubChem BioAssay by Broad Institute.
miR122 inh: miR-122 suppressors via Renilla sensor increase, primary screen, cell-based, Huh7 psiCHECK-miR122, Renilla luciferase, single point | 48 h | activation, % at 12.5 µM | 340,000 tested, 0.14% active | AID 623901, 2012;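 active means mean activation of 30% or more, with every replicate also reaching 30%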;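 further: 0% = median of neutral control wells and 100% = median of positive control wells; higher luciferase signal means stronger suppression of miR-122 activity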
* marks the source's active call; other numbers are inactive results. Many of the other results were omitted from the sample, so hits are more common in it than they were.

SMILES	miR122 inh
COc1ccccc1C#Cc1ccc2c(c1)O[C@H](CN(C)Cc1cccnc1)[C@H](C)CN([C@@H](C)CO)S2(=O)=O	39*
CCCNC(=O)N1C[C@@H](C)[C@@H](OC)CN(C)C(=O)c2cc(NS(=O)(=O)CC)ccc2OC[C@H]1C	-2
CNC[C@@H]1Oc2cc(C#CCC3CCCC3)ccc2S(=O)(=O)N([C@@H](C)CO)C[C@@H]1C	2
COCC(=O)N(C)C[C@H]1Oc2cc(-c3cccc(F)c3)ccc2S(=O)(=O)N([C@H](C)CO)C[C@@H]1C	-9
COCC#Cc1ccc2c(c1)O[C@H](CN(C)C(=O)C1CCOCC1)[C@@H](C)CN([C@H](C)CO)S2(=O)=O	-3
CC(=O)N1[C@H](CNC(=O)C2CC2)[C@H](c2ccc(-c3ccccc3)cc2)[C@@H]1CO	-150
COc1ccc(NC(=O)N(C)C[C@@H]2Oc3ncc(C4=CCCC4)cc3C(=O)N([C@H](C)CO)C[C@H]2C)cc1	-6
COc1ccc(-c2ccc(C#N)c(OC(=O)c3c(Cl)cccc3Cl)n2)cc1	32*
C[C@@H]1CN([C@H](C)CO)C(=O)c2cc(-c3ccc(C(=O)N(C)C)cc3)cnc2O[C@@H]1CN(C)Cc1ccc(C(=O)O)cc1	6
CCC(=O)N(C)C[C@@H]1Oc2cc(-c3cccc(C#N)c3)ccc2S(=O)(=O)N([C@@H](C)CO)C[C@@H]1C	2
C[C@H]1CN([C@@H](C)CO)S(=O)(=O)c2ccc(Br)cc2O[C@@H]1CN(C)C(=O)CC1CC1	-11
CNC[C@@H]1Oc2cc(C#C[C@H](C)O)ccc2S(=O)(=O)N([C@H](C)CO)C[C@H]1C	1
COCC(=O)N(C)C[C@H]1Oc2cc(C#CC3CC3)ccc2S(=O)(=O)N([C@H](C)CO)C[C@H]1C	10
COc1ccc(C#Cc2cnc3c(c2)C(=O)N([C@@H](C)CO)C[C@H](C)[C@@H](CN(C)CC2CCCC2)O3)cc1	-6
Cc1cc(CN(C)C(=O)c2cc(COc3ccc4ncccc4c3)on2)on1	35*
COc1ccc(CN(C)C[C@H]2OCCCC[C@H](C)Oc3ccc(NC(=O)Nc4ccc(C(F)(F)F)cc4)cc3C(=O)N([C@@H](C)CO)C[C@@H]2C)cc1	31*
C[C@H]1CN([C@@H](C)CO)S(=O)(=O)c2ccc(/C=C/c3ccccc3)cc2O[C@H]1CN(C)C(=O)Nc1cccc(F)c1	-13
C/C=C/c1cnc2c(c1)C(=O)N([C@H](C)CO)C[C@@H](C)[C@H](CN(C)S(=O)(=O)c1ccc(C)cc1)O2	5
COCC(=O)N(C)C[C@@H]1Oc2cc(-c3cncnc3)ccc2S(=O)(=O)N([C@@H](C)CO)C[C@H]1C	0
CC(C)CC#Cc1cnc2c(c1)C(=O)N([C@H](C)CO)C[C@@H](C)[C@@H](CN(C)C(=O)Nc1ccccc1F)O2	-1
CCCNC(=O)C[C@@H]1CC[C@H]2[C@H](COc3ccc(NC(=O)Nc4ccccc4F)cc3C(=O)N2C)O1	-100
CN1C(=O)c2cc(NC(=O)c3cccc(F)c3)ccc2OC[C@H]2O[C@H](CC(=O)NC3CCC3)CC[C@H]21	70*
C[C@H]1CN([C@@H](C)CO)S(=O)(=O)c2ccc(C#CC(C)(C)O)cc2O[C@H]1CN(C)CC1CC1	4
C[C@@H]1CN([C@@H](C)CO)S(=O)(=O)c2ccc(C3=CCCCC3)cc2O[C@@H]1CN(C)C(=O)CC1CC1	-3
O=c1c2c3c(sc2nc2n1CCC2)CCCC3	32*
SMILES	miR122 inh
COc1cccc(S(=O)(=O)N(C)C[C@@H]2Oc3ncc(-c4ccc(F)cc4)cc3C(=O)N([C@H](C)CO)C[C@@H]2C)c1	6
CCC(=O)Nc1ccc2c(c1)OC[C@@H](C)N(C(=O)c1ccncc1)C[C@@H](C)[C@H](OC)CN(C)C2=O	1
C[C@@H]1CN([C@@H](C)CO)C(=O)Cc2cc(NC(=O)C3CCCCC3)ccc2O[C@H]1CN(C)Cc1ccncc1	3
CCCNC(=O)NC[C@H]1[C@@H](c2ccc(C3=CCCC3)cc2)[C@@H](CO)N1C(C)=O	-93
C[C@H]1CN([C@@H](C)CO)C(=O)c2cc(-c3ccc(C(=O)N(C)C)cc3)cnc2O[C@@H]1CN(C)C(=O)c1cccnc1	2
CCCCNC(=O)Nc1nnc(-c2ccc(OCC)cc2)o1	36*
CC(C)CC#Cc1ccc2c(c1)O[C@@H](CN(C)C(=O)NC1CCCC1)[C@@H](C)CN([C@@H](C)CO)S2(=O)=O	-14
C[C@@H]1CN([C@@H](C)CO)C(=O)c2cc(-c3ccncc3)cnc2O[C@@H]1CN(C)C(=O)Cc1ccccn1	0
CC(C)C#Cc1cnc2c(c1)C(=O)N([C@H](C)CO)C[C@@H](C)[C@@H](CN(C)C(=O)CC1CC1)O2	1
CC(C)C#Cc1ccc2c(c1)O[C@@H](CN(C)C(=O)CC1CC1)[C@H](C)CN([C@H](C)CO)S2(=O)=O	3
C[C@H]1CN([C@@H](C)CO)S(=O)(=O)c2ccc(C#Cc3cccc(F)c3)cc2O[C@H]1CN(C)C(=O)CN1CCOCC1	1
